Measured values reported in PubChem BioAssay AID1159580 (chemical genetic matrix, 2015).
About 2,000 (36%) of roughly 5,500 compounds were called active. Not shown: some 18% with an inconclusive outcome. Rule as the data show it: active = normalized growth mostly below about 0.91 (no sharp cut-off); inconclusive = no clear call, values can overlap the other calls; inactive = mostly above about 0.92. Some of the results follow.

Assay: chemical genetic growth profiling, strain panel (AID 1159580);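 also: tested at 20 µM; growth read once vehicle control cultures reached saturation at 30 °C; 1 = growth at the plate median or of vehicle wells; lower values mean less growth of the strain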
Conditions: growth OD

Measured: normalized growth

O=c1oc2c(O)c(O)cc3c(=O)oc4c(O)c(O)cc1c4c23
inactive: S. cerevisiae deletion strains, locus YKL009W, strain mrt4, stronger effect = lower value 0.978 | S. cerevisiae deletion strains, locus YKL068W, stronger effect = lower value 0.994 | S. cerevisiae deletion strains, locus YKL085W, strain MDH1 (second series), stronger effect = lower value 0.972 | S. cerevisiae deletion strains, locus YKL085W, strain MDH1, stronger effect = lower value 0.972 | S. cerevisiae deletion strains, locus YKR026C, strain gcn3, stronger effect = lower value 0.992 | S. cerevisiae deletion strains, locus YLR102C, strain apc9, stronger effect = lower value 0.933 | S. cerevisiae deletion strains, locus YLR113W, strain HOG1, stronger effect = lower value 0.981 | S. cerevisiae deletion strains, locus YMR125W, strain sto1, stronger effect = lower value 1 | S. cerevisiae deletion strains, locus YMR307W, strain GAS1, stronger effect = lower value 0.731 | S. cerevisiae deletion strains, locus YNL183C, strain NPR1, stronger effect = lower value 0.922 | S. cerevisiae deletion strains, locus YNL248C, strain rpa49, stronger effect = lower value 0.912 | S. cerevisiae deletion strains, locus YNL250W, strain rad50, stronger effect = lower value 0.947 | S. cerevisiae deletion strains, locus YOL012C, strain htz1 0.268 | S. cerevisiae deletion strains, locus YOR231W, strain MKK1, stronger effect = lower value 0.972 | S. cerevisiae deletion strains, locus YPL256C, strain CLN2, stronger effect = lower value 1.01 | S. cerevisiae deletion strains, locus YPR119W, strain clb2, stronger effect = lower value 0.947 | S. cerevisiae deletion strains, locus YPR141C, strain kar3, stronger effect = lower value 0.987
active: S. cerevisiae deletion strains, locus YJR075W, strain HOC1, stronger effect = lower value 0.684 | S. cerevisiae deletion strains, locus YKL160W, strain elf1, stronger effect = lower value 0.82 | S. cerevisiae deletion strains, locus YKL190W, strain CNB1, stronger effect = lower value 0.712 | S. cerevisiae deletion strains, locus YKR001C, strain vps1, stronger effect = lower value 0.54 | S. cerevisiae deletion strains, locus YKR091W, strain srl3, stronger effect = lower value 0.924 | S. cerevisiae deletion strains, locus YLL001W, strain dnm1, stronger effect = lower value 0.747 | S. cerevisiae deletion strains, locus YLL026W, stronger effect = lower value 0.686 | S. cerevisiae deletion strains, locus YLL041C, strain sdh2, stronger effect = lower value 0.904 | S. cerevisiae deletion strains, locus YLR027C, strain aat2, stronger effect = lower value 0.772 | S. cerevisiae deletion strains, locus YLR039C, strain RIC1, stronger effect = lower value 0.407 | S. cerevisiae deletion strains, locus YLR058C, strain SHM2, stronger effect = lower value 0.578 | S. cerevisiae deletion strains, locus YLR221C, strain rsa3, stronger effect = lower value 0.717 | S. cerevisiae deletion strains, locus YLR258W, strain gsy2, stronger effect = lower value 0.747 | S. cerevisiae deletion strains, locus YLR262C, strain YPT6 (second series), stronger effect = lower value 0.648 | S. cerevisiae deletion strains, locus YLR262C, strain YPT6, stronger effect = lower value 0.556 | S. cerevisiae deletion strains, locus YLR268W, strain sec22, stronger effect = lower value 0.356 | S. cerevisiae deletion strains, locus YLR320W, strain mms22, stronger effect = lower value 0.617 | S. cerevisiae deletion strains, locus YLR330W, strain CHS5, stronger effect = lower value 0.584 | S. cerevisiae deletion strains, locus YLR342W, strain FKS1 (second series), stronger effect = lower value 0.401 | S. cerevisiae deletion strains, locus YLR342W, strain FKS1, stronger effect = lower value 0.628 | S. cerevisiae deletion strains, locus YLR357W, strain rsc2, stronger effect = lower value 0.627 | S. cerevisiae deletion strains, locus YLR370C, strain arc18, stronger effect = lower value 0.422 | S. cerevisiae deletion strains, locus YLR371W, strain rom2, stronger effect = lower value 0.605 | S. cerevisiae deletion strains, locus YLR384C, strain iki3, stronger effect = lower value 0.724 | S. cerevisiae deletion strains, locus YLR418C, strain cdc73, stronger effect = lower value 0.366 | S. cerevisiae deletion strains, locus YML016C, strain PPZ1, stronger effect = lower value 0.626 | S. cerevisiae deletion strains, locus YML032C, strain rad52, stronger effect = lower value 0.66 | S. cerevisiae deletion strains, locus YML120C, strain ndi1, stronger effect = lower value 0.581 | S. cerevisiae deletion strains, locus YML124C, strain tub3, stronger effect = lower value 0.778 | S. cerevisiae deletion strains, locus YMR058W, strain fet3, stronger effect = lower value 0.848 | S. cerevisiae deletion strains, locus YMR078C, strain ctf18, stronger effect = lower value 0.875 | S. cerevisiae deletion strains, locus YMR129W, stronger effect = lower value 0.886 | S. cerevisiae deletion strains, locus YMR205C, strain PFK2, stronger effect = lower value 0.685 | S. cerevisiae deletion strains, locus YMR223W, strain ubp8, stronger effect = lower value 0.612 | S. cerevisiae deletion strains, locus YMR231W, strain pep5, stronger effect = lower value 0.728 | S. cerevisiae deletion strains, locus YMR263W, strain SAP30, stronger effect = lower value 0.616 | S. cerevisiae deletion strains, locus YNL067W, strain RPL9B, stronger effect = lower value 0.572 | S. cerevisiae deletion strains, locus YNL071W, strain lat1, stronger effect = lower value 0.86 | S. cerevisiae deletion strains, locus YNL128W, strain TEP1, stronger effect = lower value 0.558 | S. cerevisiae deletion strains, locus YNL153C, strain GIM3, stronger effect = lower value 0.492 | S. cerevisiae deletion strains, locus YNL209W, strain ssb2, stronger effect = lower value 0.444 | S. cerevisiae deletion strains, locus YNL233W, strain BNI4, stronger effect = lower value 0.594 | S. cerevisiae deletion strains, locus YNL271C, strain bni1, stronger effect = lower value 0.885 | S. cerevisiae deletion strains, locus YNL298W, strain CLA4, stronger effect = lower value 0.907 | S. cerevisiae deletion strains, locus YNL307C, strain MCK1, stronger effect = lower value 0.787 | S. cerevisiae deletion strains, locus YNL322C, strain KRE1 (second series), stronger effect = lower value 0.685 | S. cerevisiae deletion strains, locus YNR049C, strain mso1, stronger effect = lower value 0.896 | S. cerevisiae deletion strains, locus YNR052C, strain pop2, stronger effect = lower value 0.365 | S. cerevisiae deletion strains, locus YOL147C, strain pex11, stronger effect = lower value 0.658 | S. cerevisiae deletion strains, locus YOR001W, strain rrp6, stronger effect = lower value 0.735 | S. cerevisiae deletion strains, locus YOR061W, strain CKA2, stronger effect = lower value 0.618 | S. cerevisiae deletion strains, locus YOR069W, strain VPS5, stronger effect = lower value 0.69 | S. cerevisiae deletion strains, locus YOR070C, strain gyp1, stronger effect = lower value 0.593 | S. cerevisiae deletion strains, locus YOR080W, strain dia2, stronger effect = lower value 0.638 | S. cerevisiae deletion strains, locus YOR083W, strain WHI5, stronger effect = lower value 0.717 | S. cerevisiae deletion strains, locus YOR106W, strain vam3, stronger effect = lower value 0.507 | S. cerevisiae deletion strains, locus YOR136W, strain idh2, stronger effect = lower value 0.796 | S. cerevisiae deletion strains, locus YOR144C, strain elg1, stronger effect = lower value 0.68 | S. cerevisiae deletion strains, locus YOR184W, strain ser1, stronger effect = lower value 0.538 | S. cerevisiae deletion strains, locus YOR265W, strain rbl2, stronger effect = lower value 0.771 | S. cerevisiae deletion strains, locus YOR270C, strain vph1, stronger effect = lower value 0.467 | S. cerevisiae deletion strains, locus YOR290C, strain snf2, stronger effect = lower value 0.167 | S. cerevisiae deletion strains, locus YOR316C, strain cot1, stronger effect = lower value 0.852 | S. cerevisiae deletion strains, locus YPL051W, strain arl3, stronger effect = lower value 0.627 | S. cerevisiae deletion strains, locus YPL055C, strain LGE1, stronger effect = lower value 0.624 | S. cerevisiae deletion strains, locus YPL078C, strain atp4, stronger effect = lower value 0.767 | S. cerevisiae deletion strains, locus YPL106C, strain sse1, stronger effect = lower value 0.809 | S. cerevisiae deletion strains, locus YPL240C, strain hsp82, stronger effect = lower value 0.864 | S. cerevisiae deletion strains, locus YPL241C, strain CIN2, stronger effect = lower value 0.816 | S. cerevisiae deletion strains, locus YPR163C, strain tif3, stronger effect = lower value 0.876 | S. cerevisiae deletion strains, locus YPR167C, strain met16, stronger effect = lower value 0.725 | S. cerevisiae deletion strains, strain wtn01, stronger effect = lower value 0.511 | S. cerevisiae strains, strain wild type, stronger effect = lower value 0.605
